This is a sample that favours compounds with a hit; in the whole collection about 5.6% have one here.
CtBP-E1A blk: inhibitors of CtBP/E1A interaction. activity change, % (no concentration beside the values). AlphaScreen GST-E1A/His-CtBP binding, 1536-well; hits give low values. actives 0.49% (n = 340,000). AID 651724; in the data active = activity change below about -65%; inconclusive = mostly about -30% to -63%
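In 5 uL wells, 23 nL compound meets equimolar GST-E1A and His-CtBP (5X stock 125 nM each) for 2 h, 37 °C. Beads (5X, 50 ug/mL) then 1 h, 37 °C, dark.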
RORg inh: ROR gamma (mouse) transcription inhibition. P51450. Drosophila S2 Gal4-RORgamma UAS-luciferase reporter, 20 h. Potency, µM (highest dose often 53.6 µM), usual class: inhibitors. actives 5.4% (n = 310,000). AID 2551; note: nearly all actives have a fitted effect of over 60% in size
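ROR gamma transcriptional activity was tracked as Gal4-UAS luciferase output in stably transfected Drosophila Schneider cells, with compound added 1 hr before 700 uM copper sulfate induction and a 20 hr ambient-temperature incubation.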
Gal4-VP16 FLuc: Gal4-VP16 reporter inhibition counter-screen; Drosophila S2 Gal4-VP16 UAS-luciferase, luminescence, 20 h; actives 3.5% (n = 310,000); Potency, µM (titrated, usually from 53.6 µM), most hits filed as inhibitors; AID 2546;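 note: Gal4-VP16 expression switched on by copper sulfate through the metallothionein promoter; nearly all actives have a fitted effect of over 50% in size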
PKM2 activator: PKM2 (human) enzyme activation; purified PKM2, Kinase-Glo ATP luminescence, activation; response scale: 0% is enzyme alone, no compound; actives 0.34% (n = 260,000); P14618; AID 1631; Potency, µM (highest dose often 57.5 µM), actives largely listed as activators; note: nearly all actives have a fitted effect of over 55% in size
Target sequence (P14618 whole entry, looked up): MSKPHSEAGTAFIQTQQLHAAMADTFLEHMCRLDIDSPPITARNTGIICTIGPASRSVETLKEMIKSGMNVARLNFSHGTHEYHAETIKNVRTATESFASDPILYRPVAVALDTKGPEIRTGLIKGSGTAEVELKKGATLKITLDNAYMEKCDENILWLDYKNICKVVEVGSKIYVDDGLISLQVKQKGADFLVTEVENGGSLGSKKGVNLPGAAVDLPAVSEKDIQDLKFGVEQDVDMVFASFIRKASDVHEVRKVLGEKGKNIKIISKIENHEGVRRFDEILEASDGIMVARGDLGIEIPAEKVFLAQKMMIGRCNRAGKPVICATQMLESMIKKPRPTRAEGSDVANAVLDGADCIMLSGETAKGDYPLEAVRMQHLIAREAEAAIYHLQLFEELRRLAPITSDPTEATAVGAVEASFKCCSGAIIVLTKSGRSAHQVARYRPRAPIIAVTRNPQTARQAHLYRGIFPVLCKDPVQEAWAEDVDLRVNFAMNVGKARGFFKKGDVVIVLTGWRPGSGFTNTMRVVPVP
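Purified hPK-M2 (>95%) run at intermediate activity with 0.1 mM ADP and 0.5 mM PEP in 50 mM imidazole pH 7.2, KCl, MgCl2; 1 h room temperature. ATP formed read by Kinase-Glo luminescence; normalized to uninhibited and no-enzyme controls.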
Six1-Eya2 blk: inhibitors of human Six1/Eya2 interaction. Q15475+O00167. AlphaScreen GST-Six1/His-Eya2 binding, biochemical; hits give low values. activity change, % (concentration not given with the values). actives 0.56% (n = 360,000); in the data active = activity change below about -65%; inconclusive = mostly about -30% to -63%
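Compounds are tested against tagged Six1 and Eya2 proteins bridged by glutathione donor and nickel acceptor beads; after a one-hour incubation at 37 °C without light, AlphaScreen emission is recorded.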
Hits are given with their value; – = inactive; ? = inconclusive; · = no result shown; [ ] = remark or other dose. Unless noted, calls come from the whole dose curve; as a rule, active = well fitted curve in the direction sought with a large enough effect; inconclusive = small, poorly fitted or top-dose-only effect, or another doubt; inactive = no such curve, though single readings can be large; an effect the other way counts as inactive or inconclusive.

SMILES	CtBP-E1A blk	RORg inh	Gal4-VP16 FLuc	PKM2 activator	Six1-Eya2 blk
C/C(=N\Nc1ccc([N+](=O)[O-])cc1[N+](=O)[O-])c1cc2c(ccc3ccccc32)oc1=O	·	–	–	–	·
COc1ccc(CCN(C)C2CC(=O)N(c3ccccc3)C2=O)cc1OC (stereo not drawn)	–	?	16µM	–	–
CCCCOCCCNC(=O)C[C@@H]1C[C@@]2(C(=O)OC)CCCCC=C2N(Cc2ccccc2)C1=O	–	·	·	·	–
CC(C)(C)c1ccc(-c2cc(C(=O)NNC(=O)Nc3ccccc3)c3ccccc3n2)cc1	–	1µM	?	–	–
COc1ccc(CC(=O)N2CCN(c3ccccn3)CC2)cc1	–	?	–	–	–
CCCOc1ccc(N2C(=O)CC(N(Cc3ccccc3)N=O)C2=O)cc1 (stereo not drawn)	–	–	?	–	–
CCOc1ccc(-c2nc(CCl)cs2)cc1OC	–	?	?	–	–
COc1ccc(COC(=O)C2=C(C)NC(=O)NC2c2cc(Br)c(O)c(OC)c2)cc1 (stereo not drawn)	–	?	–	–[11.5 µM]	–
C#CCOc1c(Br)cc(/C=N/O)cc1OCC	–	–	–	–	–
Cc1ccc2nc(-c3ccc4c(c3)NC(=O)CO4)cn2c1	–	?	?	–	–
C#CCN(C(=O)c1ccc(OC)c(OC2CCN(C(C)C)CC2)c1)C1CCCCC1	–	–	–	–	–
CCCCNc1nc2c(S(=O)(=O)c3ccccc3)nnn2c2ccccc12	–	–	–	–	–
Cc1noc2ncnc(Sc3ccc(Br)cc3)c12	–	4µM	11µM	–	–
Cc1cc(NC(=O)c2ccccc2F)on1	–	–	–	–	–
CCC(C)Sc1nc2ccccc2n1CC(=O)O (stereo not drawn)	–	13µM	–	–	–
Cc1cc(NC(=O)CSc2ncnc3ccccc23)no1	–	7.94µM	–	?	–
COc1ccco1	·	–	–	·	·
Cc1cc(NC(=O)CSc2ccc3nnc(-c4ccc(F)cc4)n3n2)no1	–	–	–	–	–
COc1ccc2nc(NC(=O)CN(c3ccc(C)cc3)S(=O)(=O)c3c(C)nn(C)c3C)sc2c1	–	–	18µM	–	–
COCCN(C(=S)Nc1cccc(C)c1C)C(C)c1ccco1 (stereo not drawn)	–	11µM	?	–	–
COCc1cn(CC[C@@H]2CC[C@@H](NC(=O)Nc3ccc4c(c3)OCO4)[C@@H](CO)O2)nn1	–	·	·	·	–
Cc1cc(SC(C)C(=O)NCC(=O)Nc2ccc(F)c(F)c2F)nc2ccccc12 (stereo not drawn)	–	10µM	?	–	–
S=c1[nH]c2ccccc2n1Cc1ccccc1	–	?	7.08µM	–	–
S=c1[nH]nc(COc2ccccc2)n1/N=C/c1ccc(Cl)c(Cl)c1	–	?	–	·	–
COc1cc(/C=C2/SC(=S)N(CC(=O)O)C2=O)ccc1OC(=O)c1ccco1	–	–	–	–	–
SMILES	CtBP-E1A blk	RORg inh	Gal4-VP16 FLuc	PKM2 activator	Six1-Eya2 blk
COc1ccc(C(=O)Nc2ccc(CN3CCOCC3)cc2)cc1Br	–	–	–	–	–
c1ccc(CN=C2NN=C(c3cc4ccccc4o3)CS2)cc1	–	?	20µM	–	–
CCc1n[nH]c(=S)n1/N=C/c1cc(Br)c(O)c(OC)c1	·	–	–	–	–
Cn1c(=O)n(C)c2cc(S(=O)(=O)NCc3ccco3)ccc21	–	–[10 µM]	–	?	–
CC/C=C\C[C@H](O)/C=C/C=C\C/C=C\C/C=C\CCCC(=O)O	·	–	–	·	·
Cc1nc(NC(=S)NC(=O)c2ccccc2)sc1C	–	1.3µM	?	–	–
O=C(O)c1ccc(N/N=C/c2ccc(OC(=O)c3ccccc3Cl)cc2)cc1	–	0.398µM	0.316µM	–	–
COc1ccc(-n2cnc(=S)[nH]c2=S)cc1	–	·	·	·	–
CCOC(=O)c1[nH]c2cc(OC)c(OC)cc2c1NC(=O)C(C)N1CCN(Cc2ccccc2)CC1 (stereo not drawn)	-65.4	–	–	–	?
CC1=NN(C(=O)c2ccccc2Cl)C(O)(c2ccccc2)C1 (stereo not drawn)	–	6.3µM	7.1µM	–	–
Cc1cc(Cl)ccc1OCc1nc(-c2ccc(O)cc2)n[nH]1	–	?	4.5µM	–	–
Cc1cc(Nc2ccc3ccccc3c2)n2ncnc2n1	–	6.31µM	?	–	–
CCc1ccc(/C=N/n2c(COc3ccccc3)n[nH]c2=S)cc1	–	0.89µM	?	·	–
CSc1cccc(NC(=O)Nc2ccccc2C(N)=O)c1	·	–	–	–	–
Cc1cc(C)cc(NC(=S)N2CCN(S(=O)(=O)c3ccccc3)CC2)c1	–	11µM	?	–	–
O=[N+]([O-])c1ccc(N=Nc2ccc(O)cc2O)cc1	–	?	0.63µM	–	–
CN(CCCC(=O)NC1CC(C)(C)NC(C)(C)C1)S(=O)(=O)c1ccc([N+](=O)[O-])cc1	–	–	–	–	–
N#C/C(=C(/O)c1ccc(Cl)cc1)c1nc2ccccc2[nH]1	–	–	–	·	–
COC(=O)C1=C(C)N(Cc2ccco2)C(=O)C1	–	10µM	–	–	–
CCC(C)NC(=O)NCc1ccccc1F (stereo not drawn)	–	–	–	–	–
Cc1cc(C(=O)COC(=O)c2ccc(CO)cc2)c(C)n1CC1COc2ccccc2O1 (stereo not drawn)	·	–	?	–	–
CC1=NN(c2nc(-c3ccc(C)cc3)cs2)C(=O)C1N=Nc1cccc(O)c1 (stereo not drawn)	–	–	–	–	–
COc1ccc(C(=O)NC(=S)Nc2ccccc2F)cc1	–	4.5µM	11µM	–	–
COc1cc(CN2CCCCCC2)cc([N+](=O)[O-])c1O	·	–	–	–	–
CCc1ccc(Oc2coc3cc(OCC(=O)Nc4cc(C)ccc4C)ccc3c2=O)cc1	–	25.1µM	7.94µM	–	–
Cc1cccc(NS(=O)(=O)c2ccc(C)c(C(=O)NCc3ccncc3)c2)c1	–	·	·	·	–
O=S(=O)(Nc1nc2ccccc2nc1Nc1cccc(S(=O)(=O)N2CCCCC2)c1)c1ccccc1	–	?	12.6µM	–	–
COCCCN(C(=S)Nc1cc(Cl)cc(Cl)c1)C(C)c1ccncc1 (stereo not drawn)	–	?	?	–	–
COc1ccccc1OCC(=O)NNc1c2ccccc2nc2ccccc12	·	1.6µM	0.79µM	–	–
O=C(CN1CC(=O)Oc2ccccc21)NCc1ccco1	?	–	–	–	-71.8

Screens from PubChem.
